# Compounds with a hit are over-represented: about 6.7% of the library has one in this group of screens.
# Pf Dd2 inh – inhibitors of Plasmodium falciparum Dd2 growth. P. falciparum Dd2 growth, SYBR Green, 72 h; hits give low values. activity change, % at 10 µM. 2.3% of 94,000 active; in the data active = activity change below about -80%; inconclusive = no clear call, values can overlap the other calls
# Tcruzi prolif – T. cruzi proliferation inhibition; 5.9% of 77,000 active; T. cruzi beta-gal in NIH3T3, GalScreen luminescence, 90 h; inhibition, % at 8.34 µM; AID 624255;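 active = mean inhibition above about 93%, with at least 55% of replicates each passing it, limit read from the data, passing the limit was not always enough; inconclusive = only one of those two conditions holds; inactive = neither condition holds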
# C diff growth – inhibitors of Clostridium difficile growth | growth activity, negative = inhibition, % at 16 µg/mL (by protocol) | Clostridium difficile clinical isolate growth, OD600, 24 h; hits give low values | 0.25% of 86,000 active | AID 1259249;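 active = mean growth activity at or below -80% and every replicate also at or below -80%; inconclusive = mean at or below -80% but some replicate above -80%; inactive = mean growth activity above -80%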;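 note: 0% = DMSO wells and -100% = levofloxacin 16 µg/mL wells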
# Starred values were filed as active, the others as inactive; ? = inconclusive; . = not tested or not shown.
SMILES,Pf Dd2 inh,Tcruzi prolif,C diff growth
C[C@H]1CN([C@@H](C)CO)S(=O)(=O)c2ccc(C#Cc3ccncc3)cc2O[C@@H]1CN(C)S(=O)(=O)c1ccc(F)cc1,-88*,98,-2
CCCN(C)C[C@@H]1OCCCC[C@@H](C)Oc2ccc(NC(=O)C3CCCCC3)cc2C(=O)N([C@@H](C)CO)C[C@@H]1C,-34,85,19
CC(C)NC(=O)Nc1ccc2c(c1)C(=O)N([C@H](C)CO)C[C@H](C)[C@H](CN(C)S(=O)(=O)c1ccccc1)O2,-18,-16,0
CCS(=O)(=O)N1CCCCN2[C@H](C1)[C@@H](c1ccc(C#Cc3ccccc3OC)cc1)[C@@H]2CO,-82*,86,-6
C[C@H]1CN([C@@H](C)CO)C(=O)c2cc(/C=C/c3ccccc3)cnc2O[C@@H]1CN(C)C(=O)c1cccc(F)c1,-83*,100,1
C[C@@H]1CN([C@H](C)CO)C(=O)c2cc(NC(=O)CCCCCC(=O)Nc3ccccc3N)ccc2O[C@H]1CN(C)Cc1ccc(-c2ccccc2)cc1,-54,.,2
C[C@H](CO)N1C[C@H](C)[C@@H](CN(C)S(=O)(=O)c2ccccc2)OCCCC[C@H](C)Oc2ccc(NC(=O)Nc3ccc(C(F)(F)F)cc3)cc2C1=O,-43,87,-7
Cc1ccc(-c2ccc3c(c2)O[C@@H](CN(C)C(=O)Nc2ccccc2)[C@H](C)CN([C@@H](C)CO)S3(=O)=O)cc1,-49,.,-3
OC[C@@H]1[C@@H](c2ccc(-c3ccccc3F)cc2)[C@H]2CN(Cc3cncnc3)CCCCN12,-13,46,-2
C[C@@H]1CCCCO[C@H](CN(C)C(=O)Nc2ccc(C(F)(F)F)cc2)[C@@H](C)CN([C@@H](C)CO)C(=O)c2cc(NC(=O)c3ccccc3)ccc2O1,-83*,93,7
C[C@H]1CN([C@@H](C)CO)C(=O)c2cc(C#Cc3cccc(F)c3)cnc2O[C@H]1CN(C)C(=O)c1ccccc1F,-82*,80,9
C[C@H]1CCCCO[C@H](CN(C)S(=O)(=O)c2ccccc2)[C@@H](C)CN([C@@H](C)CO)C(=O)c2cc(NC(=O)Cc3ccccc3)ccc2O1,-79,.,.
Cc1ccccc1-c1ccc([C@@H]2[C@H](CO)N3CCCCN(C(=O)Nc4ccccc4)C[C@@H]23)cc1,-62,-7,42
COc1cccc(CN2C[C@@H]3N[C@H](C2)C3c2ccc(-c3ccccc3C)cc2)c1 (stereo partly drawn),8,.,-96*
C[C@@H]1CN([C@@H](C)CO)S(=O)(=O)c2ccc(-c3ccccc3)cc2O[C@H]1CN(C)Cc1cccnc1,-62,103*,-12
C[C@@H]1CN([C@H](C)CO)C(=O)c2cc(NC(=O)Nc3cccc4ccccc34)ccc2O[C@@H](C)CCCCO[C@@H]1CN(C)CC1CCCCC1,-88*,122,0
C[C@@H]1CN([C@@H](C)CO)C(=O)c2cc(C#C[C@@H](C)O)cnc2O[C@@H]1CN(C)Cc1ccccn1,16,1,1
COc1ccccc1CNC(=O)C[C@@H]1CC[C@@H]2[C@H](COC[C@@H](O)CN2Cc2cccc(-c3ccncc3)c2)O1,.,92,6
CN(C)C(=O)c1cccc(-c2ccc([C@@H]3[C@@H](CO)N4CCCCN(C(=O)C5CCC5)C[C@H]34)cc2)c1,26,84,-4
C[C@H](CO)N1C[C@H](C)[C@@H](CN(C)Cc2ccncc2)Oc2ccc(NS(C)(=O)=O)cc2C1=O,1,30,4
CN(C)CC#Cc1ccc([C@H]2[C@@H](CO)N3CCCCN(C(=O)Nc4ccc(F)cc4)C[C@H]23)cc1,-47,53,10
COc1ccc(NC(=O)N(C)C[C@H]2Oc3c(NC(=O)Nc4ccccc4)cccc3C(=O)N([C@H](C)CO)C[C@H]2C)cc1,-86*,-7,0
CO[C@H]1CN(C)C(=O)c2ccc(NC(C)=O)cc2OC[C@@H](C)N(C(=O)c2ccncc2)C[C@H]1C,-5,12,.
O=C(NCC[C@@H]1CC[C@@H](NC(=O)C2CCCCC2)[C@@H](CO)O1)c1ccc(F)cc1,4,2,.
C[C@@H]1CCCCO[C@H](CN(C)S(=O)(=O)c2cccs2)[C@H](C)CN([C@@H](C)CO)C(=O)c2cc(NC(=O)Nc3cccc4ccccc34)ccc2O1,-54,19,.
SMILES,Pf Dd2 inh,Tcruzi prolif,C diff growth
COc1ccc2c3c([nH]c2c1)[C@H](CO)N(Cc1cc(F)ccc1F)CC31CCN(C(=O)C2CCC2)CC1,-88*,.,1
CN(C)c1ccc2c(c1)[C@@H]1C[C@@H](CC(=O)NCc3ccc(Oc4ccccc4)cc3)O[C@@H](CO)[C@@H]1O2,?,127*,6
CN(C)CC(=O)N1[C@H](CO)[C@@H](c2ccccc2)C12CN(C(=O)c1cccc(F)c1)C2,-7,.,-8
C[C@@H]1CCCCO[C@@H](CN(C)Cc2ccc(C(=O)Nc3ccccc3N)cc2)[C@@H](C)CN([C@H](C)CO)C(=O)c2cc(NC(=O)Cc3ccccc3)ccc2O1,-84*,.,2
C[C@@H]1CN([C@@H](C)CO)S(=O)(=O)c2ccc(/C=C/c3ccccc3)cc2O[C@H]1CN(C)Cc1ccc(C(=O)O)cc1,-43,84,-97*
C[C@@H]1CCCCO[C@H](CN(C)Cc2ccc3c(c2)OCO3)[C@@H](C)CN([C@@H](C)CO)C(=O)c2cc(NC(=O)Nc3cccc4ccccc34)ccc2O1,-88*,69,.
C[C@H](CO)N1C[C@H](C)[C@@H](CN(C)Cc2ccc3c(c2)OCO3)Oc2ccc(NC(=O)C3CC3)cc2CC1=O,11,77,-28
C[C@@H]1CN([C@@H](C)CO)C(=O)Cc2cc(NS(=O)(=O)c3cn(C)cn3)ccc2O[C@H]1CN(C)C(=O)Nc1cccc2ccccc12,16,-16,-4
Fc1cccc(-c2ccc(C3[C@@H]4CN(Cc5ccccc5F)C[C@H]3N4)cc2)c1 (stereo partly drawn),-33,.,-101*
CC(C)CC#Cc1ccc2c(c1)O[C@@H](CN(C)C(=O)NC(C)C)[C@H](C)CN([C@H](C)CO)S2(=O)=O,-15,51,.
C[C@H]1CN([C@@H](C)CO)C(=O)c2cc(Br)cnc2O[C@@H]1CN(C)CC1CCOCC1,17,-6,-9
C[C@H](CO)N1C[C@H](C)[C@H](CN(C)Cc2ccccc2)Oc2ncc(C#Cc3ccc(F)cc3)cc2C1=O,-26,55,23
CC(C)CC#Cc1cnc2c(c1)C(=O)N([C@@H](C)CO)C[C@@H](C)[C@@H](CN(C)S(=O)(=O)c1ccccc1)O2,-27,60,-5
O=C(C[C@@H]1C=C[C@H](NC(=O)C2CC2)[C@H](CO)O1)NCC1CC1,17,.,-1
C[C@@H]1CCCCO[C@@H](CN(C)S(=O)(=O)c2ccc(Cl)cc2)[C@@H](C)CN([C@H](C)CO)C(=O)c2cc(NC(=O)Nc3ccc4c(c3)OCO4)ccc2O1,-88*,72,13
COc1cccc(NC(=O)N(C)C[C@H]2Oc3ncc(C#Cc4ccncc4)cc3C(=O)N([C@H](C)CO)C[C@H]2C)c1,11,.,18
C[C@@H]1CN([C@H](C)CO)C(=O)c2cc(NS(=O)(=O)c3ccc(Cl)cc3)ccc2O[C@@H](C)CCCCO[C@H]1CN(C)S(=O)(=O)c1ccc(Cl)cc1,-52,66,-1
